High-throughput results from PubChem.
The entries come from a sample that favours hits as a whole.
FECH block – blocks human mitochondrial ferrochelatase activity; P22830; purified FECH, Ni-mesoporphyrin absorbance 550 nm; calls only at 10 µM (by protocol); 20,000 tested, 3.3% active; AID 1671448;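 active means enzyme reaction rate more than 3 SD below the solvent-only control wells on the same plate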;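 further: lower slope than DMSO wells means FECH inhibition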
Target sequence (P22830 whole entry, looked up): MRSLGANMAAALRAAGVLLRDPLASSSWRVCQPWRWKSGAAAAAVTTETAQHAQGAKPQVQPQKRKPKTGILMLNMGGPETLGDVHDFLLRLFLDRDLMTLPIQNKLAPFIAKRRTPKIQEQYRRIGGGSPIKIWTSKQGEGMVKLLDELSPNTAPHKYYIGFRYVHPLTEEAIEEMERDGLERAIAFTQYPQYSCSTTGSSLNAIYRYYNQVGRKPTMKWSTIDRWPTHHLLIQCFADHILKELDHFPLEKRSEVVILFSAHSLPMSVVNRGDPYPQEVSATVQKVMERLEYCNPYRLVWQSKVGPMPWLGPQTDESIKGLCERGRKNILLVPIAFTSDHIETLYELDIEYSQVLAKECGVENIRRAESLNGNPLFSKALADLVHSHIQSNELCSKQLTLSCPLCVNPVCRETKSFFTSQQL
Starred values were filed as active, the others as inactive.

Screening CCn1cc(CN(C(=O)c2nccc3ccccc23)C(C)C)cn1 returned FECH block inactive.
CCc1ccc2c(c1)-c1ccccc1S(=O)(=O)N2CC(=O)NCc1ccccn1 was read as FECH block active.
Cc1noc(C)c1CCCNC(=O)c1ccc(-c2ccncc2)nc1 was read as FECH block inactive.
CCCC(=O)Nc1nc2n(n1)C(c1ccc(Cl)cc1)C=C(c1ccc(C)cc1)N2 (stereo not drawn) was read as FECH block active.
C/C(=C\c1ccco1)CN1CCC(CNC(=O)NC(C)C)C1 (stereo not drawn) was read as FECH block inactive.
For Cc1cc(C)n2nc(CN(C(=O)c3ccccc3)c3cccc(Cl)c3)nc2n1 the results were FECH block active.
For NS(=O)(=O)c1ccc(CCNC(=O)CCN2C(=O)c3cccnc3Sc3ccccc32)cc1 the results were FECH block active.
For CCCC(=O)Nc1ccc(Nc2nc(C)cc(N3CCCC3)n2)cc1 the results were FECH block inactive.
COc1ccc(OC)c(Nc2nc(NCc3ccccc3OC)nc3c2cnn3-c2ccccc2)c1 was read as FECH block inactive.
CCCC(=O)Nc1cccc(OCc2cc(=O)n3cc(Cl)ccc3n2)c1 was read as FECH block inactive.
`Cc1ccc(C(=O)N(Cc2nc3nc(C)cc(C)n3n2)c2ccc(Cl)cc2)cc1` gave FECH block inactive.
`CCn1c(=O)n(CCOc2ccc(F)cc2)c(=O)c2cnc(-c3ccc(OC)cc3)nc21` gave FECH block inactive.
Cc1ccc(Cl)cc1NCc1nc2nc3c(c(=O)n2[nH]1)CCC3 was read as FECH block active.
For Cc1ccc(S(=O)(=O)N2CCC(CC(=O)N3CCN(c4ccccc4)CC3)CC2)cc1 the results were FECH block inactive.
`CN(CC(=O)NCc1ccccc1F)Cc1cccc2ncccc12` gave FECH block inactive.
For CC(=O)N1CCc2c(sc(NC(=O)c3ccc4ncsc4c3)c2-c2nc3ccccc3s2)C1 the results were FECH block inactive.
Screening Cc1cccc(NCc2cc(=O)n3[nH]c(-c4ccc(C(C)(C)C)cc4)nc3n2)c1C returned FECH block inactive.
COc1ccccc1CNC(=O)c1nc[nH]c1C(=O)NCc1cccnc1 was read as FECH block active.
For CCC(=O)Nc1ccccc1Sc1c(C)c(C)nc2nc(-c3ccccc3)nn12 the results were FECH block active.
CCCSCC(=O)N1Cc2cnc(C(C)(C)C)nc2C1 was read as FECH block inactive.
CN(Cc1ncc[nH]1)C(=O)COc1ccc(F)cc1 was read as FECH block inactive.
Screening CCCC(=O)Nc1nc2n(n1)C(c1ccccc1Cl)C=C(c1ccc(C)cc1)N2 (stereo not drawn) returned FECH block inactive.
For CC(CCc1ccccc1)NC(=O)CN1c2ccc(Br)cc2-c2ccccc2S1(=O)=O (stereo not drawn) the results were FECH block inactive.
Cc1ccc(C(=O)Nc2ccc(Nc3nc(C)cc(N(C)C)n3)cc2)cc1 was read as FECH block inactive.
`Cc1ccc(NC(=O)CC(=O)NCC(O)c2ccccc2Cl)cc1` (stereo not drawn) gave FECH block inactive.
Screening CCOC(=O)CCc1c(C)nc2nc(CNc3cc(Cl)ccc3OC)[nH]n2c1=O returned FECH block inactive.
Cc1nc(CN2CCN(C(=O)CSc3nnc(C)s3)CC2)no1 was read as FECH block inactive.
Cc1cnc(NCCNC(=O)c2cccnc2)nc1N(C)C was read as FECH block active.
Screening Cc1ccccc1CN1CCC(CNC(=O)Cc2cccnc2)C1 (stereo not drawn) returned FECH block inactive.
Screening Cc1ccc(S(=O)(=O)N(Cc2nc3nc(C)cc(C)n3n2)c2ccc(Cl)cc2)cc1 returned FECH block active.
For FC(F)(F)C1CN(c2ccnc3ccccc23)CCO1 (stereo not drawn) the results were FECH block inactive.
`CC(C)(C)c1ccc(-c2nc3nc(CNc4ccccc4F)cc(=O)n3[nH]2)cc1` gave FECH block active.
Screening CC(C)c1ccc(S(=O)(=O)NCc2nc3cccnc3n2C(C)C)cc1 returned FECH block inactive.
For Cc1cccc(CN2CCCN(CC(=O)Nc3cccc(Br)c3)S2(=O)=O)c1 the results were FECH block inactive.
Screening COc1ccc(OC)c(S(=O)(=O)NCCn2c(-c3ccccc3)nc3cccnc32)c1 returned FECH block inactive.
For Cc1cccc(OCC(=O)Nc2cccc(OCc3cc(=O)n4ccc(C)cc4n3)c2)c1 the results were FECH block inactive.
For Cc1ccc(S(=O)(=O)NCc2nc3cccnc3n2C2CC2)cc1 the results were FECH block inactive.
CCCCOc1ccc(CNC(=O)c2ccc(CN3C(=O)CCn4nccc43)cc2)cc1 was read as FECH block inactive.
For O=C1NCC(=O)N2CCN(C(=O)CCc3ccsc3)CC12 (stereo not drawn) the results were FECH block inactive.
For COc1cc2c(cc1NC(=O)CC(C)C)C(c1cccc3[nH]ccc13)CC(=O)N2 (stereo not drawn) the results were FECH block inactive.
Screening O=C(CN1C(=O)CC(c2ccc(Br)s2)=Nc2ccccc21)NCCCc1ccccc1 returned FECH block inactive.
`COCc1nc2cccnc2n1C1CCN(S(=O)(=O)c2ccc(OC)cc2)CC1` gave FECH block inactive.
Screening Cc1nn(C)c(Cl)c1S(=O)(=O)N1CC[C@@H]2CC[C@H](C1)N2C returned FECH block inactive.
Screening CCOC(=O)C1CCN(S(=O)(=O)c2cc(N3C(=O)CCS3(=O)=O)ccc2OC)CC1 returned FECH block inactive.
Screening O=c1ccc(-c2ccc(Cl)c(S(=O)(=O)N3CCCC3)c2)n[nH]1 returned FECH block inactive.
COc1ccc(Cl)cc1NCc1cc(=O)n2[nH]c(-c3ccccc3C)nc2n1 was read as FECH block inactive.
For Cc1cccc(CNS(=O)(=O)c2cc(C(=O)N3CCCC3)cs2)c1 the results were FECH block inactive.
Screening Cc1nc(SCc2nc(-c3cccc(Cl)c3)oc2C)[nH]c(=O)c1Cc1ccccc1 returned FECH block inactive.
`c1ccc2c(CN3CCCCC3CCn3ccnc3)ccnc2c1` (stereo not drawn) gave FECH block active.
For COc1ccc(OC)c(Nc2nc(NCCCO)nc3c2cnn3-c2ccccc2)c1 the results were FECH block inactive.
CN(C)c1ccc(CNC(=O)CN2C(=O)c3cccnc3Sc3ccccc32)cc1 was read as FECH block active.
O=C(CSc1nc(-c2ccc3c(c2)OCO3)nc2cc(=O)[nH]n12)NCC1CCCO1 (stereo not drawn) was read as FECH block inactive.
Screening Cc1ccsc1CN1CCN(C)C2(CCN(C(=O)c3ccco3)CC2)C1 returned FECH block inactive.
For COc1ccccc1/C=C/CN1CCC2(CC1)C(=O)NCCN2C the results were FECH block inactive.
Screening CCOC(=O)N1CCC(n2ccnc2-c2ccc(CC)o2)CC1 returned FECH block inactive.
